USP1 inh: blocks the human USP1/UAF1 deubiquitinase complex | hit rate 0.23% among 390,000 | Potency, µM (top dose mostly 57.1 µM), for the others: at the top dose activity change, negative = inhibition, hits mostly inhibitors | recombinant USP1/UAF1, Ub-Rhodamine cleavage fluorescence; active means well fitted inhibition curve with a large enough effect; inconclusive means small, poorly fitted or top-dose-only effect; inactive means no such curve, though single readings can be large or run the other way; further: potency means the concentration at half of the fitted maximal effect; on the % scale 0 is the no-effect control and ±100 the full control effect; nearly all actives have a fitted effect of over 60% in size
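In this screen, compounds sit with the deubiquitinase complex (1nM) for 15 min at room temperature before Ub-Rho is added at 150nM final. Fluorescence rise is then followed for 6 reads every 60 seconds.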
D1 PAM: enhances dopamine response at the human D1 receptor; HEK293 TREx D1 cells, calcium flux, dopamine EC20 potentiation; potentiation, % at 10 µM; hit rate 0.036% among 360,000; AID 504651; in the data active means potentiation above about 30%; further: 0% is about no effect
Target sequence (P21728 whole entry, looked up): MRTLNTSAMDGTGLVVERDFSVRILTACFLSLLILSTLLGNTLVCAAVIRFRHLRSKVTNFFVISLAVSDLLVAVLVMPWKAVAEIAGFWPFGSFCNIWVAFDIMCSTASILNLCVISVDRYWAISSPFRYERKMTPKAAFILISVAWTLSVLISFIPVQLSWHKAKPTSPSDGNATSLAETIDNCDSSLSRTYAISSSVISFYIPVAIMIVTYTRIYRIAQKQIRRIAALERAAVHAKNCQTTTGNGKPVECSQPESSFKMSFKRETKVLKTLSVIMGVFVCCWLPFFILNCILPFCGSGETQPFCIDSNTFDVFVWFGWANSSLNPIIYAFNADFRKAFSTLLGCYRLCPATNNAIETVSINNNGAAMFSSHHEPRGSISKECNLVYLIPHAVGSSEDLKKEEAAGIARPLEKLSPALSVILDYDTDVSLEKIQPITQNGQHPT
TRHR enhancer: TRH receptor (human) allosteric enhancement; P34981; TRHR cells, fluo-8 calcium fluorescence, EC20 TRH enhancement; enhancement, % at 2 µM; hit rate 0.66% among 360,000; AID 493056; in the data active means enhancement above about 30%; further: 0% is about no effect
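TRHR-expressing cells loaded with fluo-8 calcium dye were read kinetically (ex 480/em 530) during compound addition, then stimulated with an EC20 of TRH (10 nM final). Enhancement of the Gq-mediated intracellular calcium response was scored.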
TRHR agonist: TRH receptor (human) agonism; P34981; TRHR cells, calcium flux fluo-8, FDSS agonist mode; activation, % at 2 µM; hit rate 0.18% among 360,000; further: 0% is about no effect
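Agonist-mode FDSS calcium read (Ex 480/Em 530, 1 s cycles) in 1536-well TRHR cells with fluo-8 dye, after 10-cycle baseline and 23 nL compound addition; TRH at EC20 (10 nM final) added afterwards for the enhancer phase.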
D1 antagonist: blocks dopamine activation of the human D1 receptor; P21728; HEK293 TREx D1 cells, calcium flux, dopamine EC80; stronger effect = lower value; activity change, negative = inhibition, % at 10 µM; hit rate 3.2% among 360,000; in the data active means activity change below about -30%; further: on the % scale 0 is the no-effect control and ±100 the full control effect
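HEK293 T-REx cells expressing inducible, force-coupled D1 receptor; no-wash Ca dye, 30–90 min RT. Cmpd → 180 s read at 1 Hz → EC80 DA → 180 s read.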
D1 ag: human D1 receptor agonism. HEK293 T-REx D1 cells, calcium flux, agonist mode. activation, % at 2 µM. hit rate 1% among 360,000. AID 504660; further: 0% is about no effect
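Tetracycline-induced HEK293 TREx D1 cells, force-coupled to calcium signalling, were dye-loaded with a no-wash calcium kit. Compound was pin-added after a 10 s baseline. Fluorescence was read kinetically at 1 cycle/s for 180 s, with calcium rises flagged as agonism.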
Active calls of the source: *; u = inconclusive; x = no result given. Hits are enriched below; roughly 4.4% of the tested compounds scored in any of these assays. Unless noted, no stated cut-off is given here; in the data, active means activation above about 30%; inactive means the rest.

SMILES	USP1 inh	D1 PAM	TRHR enhancer	TRHR agonist	D1 antagonist	D1 ag
Cc1ccc(NC(=O)CCCSc2nc3ccccc3[nH]2)cc1	-19%	-1	4	-1	-33*	1
CCOc1ccccc1N/C(=C(/C(Cl)=C(Cl)Cl)[N+](=O)[O-])n1cncn1	-9%	-11	-2	0	-39*	1
Cc1ccn2c(CN(C)CCn3nc(C)cc3C)c(C(=O)N3CCCCCC3)nc2c1	-23%	2	-1	-1	-36*	-1
Cc1ccc(C)c(CSc2cn(CC(=O)N3CCCC3)c3ccccc23)c1	-14%	-7	-7	0	-8	2
COC(=O)CC1C(=O)NCCN1C(=S)Nc1cccc(C)c1 (configuration not stated)	-8%	-4	6	-1	25	3
Clc1cccc(-n2cc(-c3ccccc3)c3c(N4CCCCC4)ncnc32)c1	u	2	1	0	8	-2
CCOc1ccc(-c2c(C(=O)N/N=C/c3ccc(O)cc3)nnn2-c2nonc2N)cc1	-9%	-20	4	0	40	2
Cc1ccc(NC(=O)OC(C)CNC(=O)Oc2cccc(C)c2)cc1 (configuration not stated)	-4%	-6	6	-1	-32*	3
CCC(C)NC(=O)c1c(C)oc2nc(C)nc(N3CCOCC3)c12 (configuration not stated)	-20%	2	-5	1	1	1
Cc1ccc2cc3c(N)nn(C(=O)c4cccc(F)c4)c3nc2c1	9%	1	2	-2	-11	2
COc1ccc(OCC(=O)NCc2ccc3c(c2)CCN3C(=O)c2cccc(C)c2)cc1	-22%	-1	0	0	4	1
COc1ccc(-c2noc(CC(=O)Nc3cc(OC)ccc3OC)n2)cc1	u	-2	5	0	-6	3
Oc1ccc(-c2csc(-c3c[nH]c4ccccc34)n2)c(O)c1	-2%	-5	40*	0	-18	2
CN(C)/C=C/C(=O)c1ccc(Cl)cc1	-19%	-2	6	-1	-86*	8
COc1ccc([C@H]2CC(=O)C=C(c3ccccc3)C2)cc1OC	u	-4	2	-1	-26	-1
CN1CCN(CC(O)COc2ccc(Cl)cc2)CC1 (configuration not stated)	-9%	1	-1	0	15	4
COc1cc(NC(=O)c2cc3c(=O)n(Cc4cccs4)ccc3nc2C)cc(OC)c1OC	-7%	-4	14	0	0	0
CCCc1c(NC(=O)Nc2ccc(F)cc2)cnn1-c1ccc(Cl)cc1	-9%	-4	-1	2	-43*	19
CCOc1ccccc1NC(=O)Cn1c(=O)n(CCCC(=O)NCCc2ccc(C)cc2)c(=O)c2ccccc21	u	1	2	0	-9	-1
COc1ccc([S+](=O)([O-])N2CCN([S+](=O)([O-])c3ccc4c(c3)OCCO4)CC2)c(OC)c1	x	5	5	1	-17	7
Cc1c(C)n(Cc2ccc(F)cc2)c2ccc(C(=O)NCc3ccco3)cc12	-4%	-8	-6	0	-75*	6
CC(C)(C)c1ccc(S(=O)(=O)/N=C2\C=C(NS(=O)(=O)c3ccccc3)C(=O)c3ccccc32)cc1	u	6	4	-1	-11	1
Cc1cc(OCc2cc(C(=O)NCCN3CCCCC3CO)no2)cc(C)c1Cl (configuration not stated)	-21%	-15	-3	5	-44*	35*
COc1ccc(CC2=C(O)c3ccccc3C(=O)C2=O)cc1	-25%	3	8	0	7	2
COc1cccc(CNC(=O)CCn2c(=O)c3cccn3c3cccnc32)c1OC	-20%	0	2	0	0	1
SMILES	USP1 inh	D1 PAM	TRHR enhancer	TRHR agonist	D1 antagonist	D1 ag
CC(C)CC(=O)Nc1c2c(nn1-c1cccc(Cl)c1)CS(=O)C2 (configuration not stated)	-15%	8	-7	0	-33*	2
CCc1ccc(OCC(O)CN2CCN(c3ccc(OC)cc3)CC2)cc1 (configuration not stated)	-17%	0	6	0	-40*	30*
CCN(Cc1ccccc1)C(=O)Cn1ncc2c(=O)oc3ccc(C)cc3c21	11%	-3	-23	0	15	-1
COc1ccc(Nc2nc3ccccc3s2)cc1	-24%	5	-11	1	-38*	0
COc1cccc(CNC(=O)C2CCN(C(=O)c3sccc3-n3cccc3)CC2)c1	u	-4	-6	0	19	0
Cc1cc(NC(=S)N(CCN2CCCCC2)Cc2ccco2)ccc1Cl	-20%	-10	3	1	-38*	1
COc1cc(/C=C/C(O)=C/C(=O)/C=C/c2ccc(O)cc2)ccc1O	28µM*	-5	3	104*	-21	351*
CCOC(=O)c1c(C)[nH]c(C)c1C(=O)COC(=O)c1cc(OC)c(OC)cc1OC	-11%	-8	-1	0	-32*	3
COc1ccc(OCCSc2nnc(CCNC(=O)c3ccc(OC)cc3)n2C)cc1	-12%	-8	6	-2	8	1
Cc1ccc(OCC(=O)Nc2ccc3nc(SCC(=O)N4CCc5ccccc54)sc3c2)cc1	-6%	4	5	-1	-35*	0
O=C(c1ccc(F)cc1)C1CCN(Cc2ccccc2F)CC1	-32%	x	x	x	x	x
COc1ccc2c(Cl)c(C(=O)N/N=C/c3ccc4c(c3)OCO4)sc2c1	-26%	-7	8	1	13	3
CCCc1nn(-c2cc(Cl)ccc2OC)c2c1C(=O)CCC2	3%	2	7	0	-46*	4
CCOc1ccc(C(c2c(O)cc(C)n(Cc3ccco3)c2=O)N2CCN(C)CC2)cc1 (configuration not stated)	-24%	-2	0	0	4	0
Cc1cccc(N(C)S(=O)(=O)c2ccc(-c3cnc(C4CC4)o3)cc2)c1	-7%	-10	0	1	-38*	9
COc1ccc(/C=C/c2nc(C#N)c(NCCc3ccccc3)o2)cc1OC	-2%	0	-4	-1	-6	0
O=S(=O)(NNC(=S)NCC1CCCO1)c1cc(Cl)ccc1Cl (configuration not stated)	-5%	-2	-8	0	-39*	5
CCc1ccccc1NC(=O)C1CCN(C(=O)N2CC(C)Oc3ccc(Cl)cc32)CC1 (configuration not stated)	-7%	-2	18	0	1	-1
CCc1ccccc1Nc1cc(C(=O)NCCCN(C)C2CCCCC2)c2ccccc2n1	-15%	2	-6	6	-23	35*

Screening results from PubChem BioAssay.
